Sfp PPTase inh = qHTS Assay for Inhibitors of Bacillus subtilis Sfp phosphopantetheinyl transferase (PPTase); 4'-phosphopantetheinyl transferase ffp (Bacillus subtilis), Q9F4F7; Potency, µM, for inactives: largest response in the series, negative = inhibition, hits mostly inhibitors; Biochemical Sfp PPTase activity, qHTS; AID 1490, 2009; 310,000 tested, 3.5% active;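 further: the enzyme is Sfp with the accession as filed and its product quenches rhodamine fluorescence; 0% = enzyme reaction without inhibitor and -100% = no enzyme wells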
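Buffer: 50 mM Hepes-Na pH 7.6, 10 mM MgCl2, 0.01% Nonidet P-40, 0.01% BSA. Enzyme 15 nM, pre-exposed to compound 15 min; substrates then added and fluorescence change tracked over 30 min.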
JMJD2A Tudor = qHTS Assay for Inhibitors of JMJD2A-Tudor Domain; AlphaScreen JMJD2A-Tudor / H3K4me3 peptide binding; Potency, µM (doses to about 114 µM), for the others: at the top dose activity change, negative = inhibition, actives largely listed as inhibitors; 390,000 tested, 4.4% active; AID 504339, 2011; further: on the % scale 0 is the no-effect control and ±100 the full control effect; nearly all actives have a fitted effect of over 50% in size
G9a block = qHTS Assay for Inhibitors of Histone Lysine Methyltransferase G9a. Histone-lysine N-methyltransferase EHMT2 (Homo sapiens), Q96KQ7. G9a H3K9 monomethylation, AlphaScreen, 2 h. Potency, µM (series often up to 102 µM), inactives show at the highest dose activity, negative = inhibition, most hits filed as inhibitors. 350,000 tested, 8.8% active. AID 504332, 2011; further: on the % scale 0 is the no-effect control and ±100 the full control effect; nearly all actives have a fitted effect of over 75% in size
Target sequence (Q96KQ7 913-1193 limits assumed): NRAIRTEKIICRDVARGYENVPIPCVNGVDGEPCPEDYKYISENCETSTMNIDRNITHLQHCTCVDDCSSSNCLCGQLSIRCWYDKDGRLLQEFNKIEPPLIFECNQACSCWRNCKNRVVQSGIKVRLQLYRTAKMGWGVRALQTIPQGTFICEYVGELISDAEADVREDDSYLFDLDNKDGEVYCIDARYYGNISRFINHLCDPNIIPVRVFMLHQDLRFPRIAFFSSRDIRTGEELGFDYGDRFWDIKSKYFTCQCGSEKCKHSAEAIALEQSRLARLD
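Using a bead-based AlphaScreen, monomethylated H3K9 product from 2 h room-temperature reactions (G9a 20 nM, peptide 500 nM, SAM 20 uM) was detected with 0.5 ug/mL rabbit anti-H3K9me1 antibody.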
HP1b binding inh = HTS for Inhibitors of HP1-beta Chromodomain Interactions with Methylated Histone Tails; Potency, µM (top dose mostly 114 µM), inactives show at the top dose activity change, negative = inhibition, actives largely listed as inhibitors; Chromobox protein homolog 1 (Homo sapiens), P83916; 390,000 tested, 0.56% active; AID 540317, 2011; AlphaScreen HP1-beta / biotin-H3K9me3 peptide binding; further: nearly all actives have a fitted effect of over 70% in size
Target sequence (P83916 whole entry, looked up): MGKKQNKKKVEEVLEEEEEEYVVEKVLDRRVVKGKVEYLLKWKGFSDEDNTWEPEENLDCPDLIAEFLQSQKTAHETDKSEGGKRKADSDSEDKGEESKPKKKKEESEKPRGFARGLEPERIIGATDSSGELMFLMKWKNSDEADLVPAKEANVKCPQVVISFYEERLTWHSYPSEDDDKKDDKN
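HP1-beta protein (50 nM final) preincubated 30 min at room temperature with biotinylated H3(1-18)K9me3 peptide (50 nM) in PBS pH 7.4, 0.01% Tween-20, then compound added for 30 min. AlphaScreen streptavidin donor/nickel chelate acceptor beads (10 ug/mL final), 30 min dark, luminescence read.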
BAZ2B block = qHTS Assay for Inhibitors of BAZ2B. Bromodomain adjacent to zinc finger domain protein 2B (Homo sapiens), Q9UIF8. AlphaScreen BAZ2B-H3K14Ac peptide displacement. Potency, µM (highest dose often 114 µM), inactives show at the highest dose activity change, negative = inhibition, hits mostly inhibitors. 360,000 tested, 4.4% active. AID 504333, 2011; further: on the % scale 0 is the no-effect control and ±100 the full control effect; nearly all actives have a fitted effect of over 60% in size
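Multi-concentration screen (max 110 uM) measuring displacement of acetylated histone H3 peptide from BAZ2B by AlphaScreen, using 50 nM protein, 50 nM peptide and 10 ug/mL streptavidin donor plus Ni-chelate acceptor beads.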
Active calls of the source: *; ? = inconclusive; · = no result given; ! = not confirmed by another sample; [ ] = another dose, or the depositor's remark. Only some compounds are listed: those with a hit (about 12% of all), similar ones and a draw of the others. The call rests on the fitted dose curve; in most records, active means well fitted curve in the direction sought with a large enough effect; inconclusive means small, poorly fitted or top-dose-only effect, or another doubt; inactive means no such curve, though single readings can be large; an effect the other way counts as inactive or inconclusive. Potency means the concentration at half of the fitted maximal effect.

SMILES	Sfp PPTase inh	JMJD2A Tudor	G9a block	HP1b binding inh	BAZ2B block
COc1ccccc1NC(=O)CSc1nc(-c2ccccc2F)nc2cc(=O)[nH]n12	·	-31%	-16%[59 µM]	-15%	?
COc1ccc(C(=O)Cc2cc(OC)c(OC)cc2[N+](=O)[O-])cc1	15%	-7%	8%[59 µM]	24%	0%
O=C(O)CCc1nc2ccccc2[nH]1	1%	·	·	·	·
Cc1cc(Cl)ccc1NC(=O)CN1C(=O)C(=O)c2ccccc21	·	-8%	6%[59 µM]	18%	-1%
CCOC(=O)C1=C(O)/C(=C/c2cc(OC)c(O)c(OC)c2)SC1=Nc1ccc(OC)cc1	-24%	-21%	8.9µM*	9%	-34%
COc1cccc(CCC2C(=O)CCCC2=O)c1	·	-19%	·	15%	·
C=CCn1c(C)csc1=Nc1ccccc1C	17%	56µM*	50µM*	50µM*	50µM*
COc1cc(OC)c(OC)cc1/C=C1\CC(C)C/C(=C\c2cc(OC)c(OC)cc2OC)C1=O (stereo not drawn)	45µM*	20µM*	32µM*	?	11µM*
CCN(CC)CCCNc1oc(/C=C/c2ccc(OC)c(OC)c2)nc1C#N	·	-15%	-8%[59 µM]	17%	-2%
COc1ccc(NC(=O)CCNS(=O)(=O)c2ccc3c(c2)CCN3C(=O)C2CC2)cc1Cl	·	-8%	15%[59 µM]	11%[57 µM]	0%
COc1ccc(C2Nc3cccc4cccc(c34)N2)cc1	2%	?	35µM*	?	40µM*
CC1C=CC=CC=CC=CC=CC=CC=CC(OC2OC(C)C(O)C(N)C2O)CC2OC(O)(CC(O)CC(O)C(O)CCC(O)CC(O)CC(=O)OC(C)C(C)C1O)CC(O)C2C(=O)O (stereo not drawn)	·	11µM*	·	13%	·
COc1cc(-c2nc(Cc3c(F)cccc3Cl)no2)cc(OC)c1OC	-14%	-10%	?	61%	50µM*
COc1ccc(CNc2ncnc3ccc(-c4ccoc4)cc23)c(OC)c1	-2%	·	-29%[0.501 µM]	·	·
Cc1ccc(Sc2ccc(C(=O)NC(C)C)cc2[N+](=O)[O-])cc1	20%	0%	-6%[2.33 µM]	3%	7%
Cc1cccc(CNC(=O)CS(=O)(=O)c2cccc3nsnc23)c1	·	-30%	30%[59 µM]	12%[57 µM]	-1%
Cc1ccc(-c2ccc(/C=N/NC(=O)Cc3nnc(N)s3)o2)cc1Cl	?	-14%	17%[12.7 µM]	36%	-18%
CCOC(=O)CCC(=O)NCc1ccc2c(c1)cc(C)n2C	79µM*	-19%	8%[0.0925 µM]	28%	-15%
Cn1c(=O)c(C(=O)CN2CCc3ccccc32)c(N)n(Cc2ccccc2)c1=O	16%	50µM*	35µM*	-4%	6%
Cc1ccc(-c2n[nH]c(=S)n2/N=C/c2cccn2C)cc1	0%	22µM*	1.1µM*	-30%	-35%
C(=N\Nc1nc(-c2cccnc2)nc2ccccc12)/c1ccccc1	-18%	-13%	6%	21%	-8%
Cc1ccc2c(CC(=O)Nc3ccc(S(=O)(=O)N4CCCCC4C)cc3)coc2c1 (stereo not drawn)	·	-22%	?	0%	-22%
O=C(Nc1ccc2nc3ccccc3nc2c1)c1ccc(Br)cc1	-10%	-8%	8.9µM*	32%	-1%
Cc1ccc2[nH]c(=O)c(CN(Cc3nnnn3C3CCCC3)C3CCCCC3)cc2c1	-11%	-9%	-3%[59 µM]	37%	7%
COc1ccc(-n2c(-c3ccco3)n[nH]c2=S)cc1	-19%	4.5µM*	4µM*	?	-3%
SMILES	Sfp PPTase inh	JMJD2A Tudor	G9a block	HP1b binding inh	BAZ2B block
O=c1[nH]c(Cc2ccc(F)cc2)nc2scc(-c3ccc(F)cc3)c12	-79%	?	3.5µM*	?	3%
Cn1c(SCn2nnc3ccccc3c2=O)nc2ccccc2c1=O	4%	·	50µM*	·	-7%
Cc1ccc(C)c(N2CN(Cc3ccco3)CNC2=S)c1	18%	-24%	18%[59 µM]	9%	3%
Cc1cc(O)c(N)c(C)c1Cl	56µM*	-6%[11.4 µM]	?	?	?
CCCCN1C(=O)/C(=C(/C#N)C(=O)N2CCCC2)c2ccccc21	-8%	-27%	-14%[12.7 µM]	1%	-37%
Cn1cc(Cl)c(-c2n[nH]c(=S)n2C2CCCCC2)n1	25%	4.5µM*	?	17%	-19%
O=C1C(=O)N(Cc2ccncc2)C(c2cccc(O)c2)/C1=C(\O)c1ccc2c(c1)OCCO2 (stereo not drawn)	-12%	-22%	45µM*	13%	?
CCN(CC(=O)Nc1c(F)cccc1F)C(=O)c1cc([N+](=O)[O-])ccc1N1CCCCC1	·	-20%	14µM*	9%	-7%
Cc1cc(N)c2ccccc2[n+]1CCCCCCCCCC[n+]1c(C)cc(N)c2ccccc21	4.5µM*!	·	50µM*!	·	·
COCCNc1nnc(SCC(=O)NC(=O)c2ccccc2)s1	·	-11%	50µM*	35%	7%
O=[N+]([O-])/C(C(Cl)=C(Cl)Cl)=C1\Nc2ccccc2O1	-16%	40µM*	35µM*	?	50µM*
O=C(NNc1ccccc1)C(=O)NNS(=O)(=O)c1ccc(CCCl)cc1	31%	-19%	45µM*	50%	?
CCOC(=O)Cc1csc(NC(=S)NC(=O)c2ccc(C)cc2)n1	-12%	-15%	12%	43%	5%
O=C(NCc1ccc(F)cc1)C1CCN(c2ncnc3c2nc2n3CCCCC2)CC1	·	-11%	7%[59 µM]	25%	1%
COc1ccc(-c2nc(-c3ccccc3)c(-c3ccc(F)cc3)[nH]2)c(OC)c1C	·	?	?	-12%	25µM*
CCOC(=O)N1CCN(C(=O)c2ccc3c(c2)N(Cc2ccc(F)cc2)CCS3)CC1	-5%	?	1%	2%	?
Cc1nc2ccc(S(=O)(=O)Nc3cc(-c4nc5cccnc5s4)ccc3C)cc2s1	-7%	-7%	50µM*	27%	-25%
CCCCC(=O)Nc1nc(C)c(-c2csc(Nc3ccccc3OC)n2)s1	-4%	?	?	19%	?
O=C(Nc1ccc(Cl)cc1)N1CCCN(c2ccc(C(F)(F)F)cc2[N+](=O)[O-])CC1	18%	?	-3%	?	?
CCOC(=O)/C(=C/c1ccc(OC(=O)c2ccncc2)cc1)C(C)=O	-66%	-10%	22µM*	24%	2%
COc1ccc(C2C(C(C)=O)=C(O)C(=O)N2c2cccnc2)cc1OC (stereo not drawn)	3%	79µM*	?	22%	?
CO/N=C1/[C@H]2O[C@@H]2[C@@H](O)[C@H]2[C@H]1CCn1c(=O)n(-c3ccccc3)c(=O)n12	10%	·	·	·	·
COc1cc(OC)c(OC)cc1/C=N/NC(=O)c1cccc(S(=O)(=O)N2CCOCC2)c1	6%	-25%	?	16%	-27%
